# Out of some 69,000 compounds screened, about 8,600 (12%) showed an effect of 50% or more. The list comes from a sample in which strong results are over-represented; it also holds similar structures and randomly drawn compounds.
# Tested on: Plasmodium berghei
# Test: Screen against P. berghei liver stage (PbLuc), transformed with Luciferase, at 10uM
# Assay type: functional, HepG2
# Conditions: tested at 10 uM
row,SMILES,INHIBITION [%]
1,O=S1(=O)NC(c2ccnc(N3CCCCC3)n2)=Nc2ccccc21,25.8
2,COCCN1CCc2ncc(CNc3cc(N(C)C)ncn3)n2CC1,54.1
3,O=S(=O)(C1CC1)N1CCO[C@H]2[C@H](OCCN3CCCC3)CC[C@@H]21,-9.67
4,Cc1nc(CN(C)c2cc(N3CCCC3CO)ncn2)cs1 (centres undefined),22.1
5,CNC(=O)c1ccc(C2CCCN(C(=O)c3c(C)noc3C)C2)nc1 (centres undefined),17.1
6,CCc1csc(CNC2CCN(c3ccc(C)cc3)CC2)n1,1.94
7,CC(=O)N1C[C@@H](c2ccsc2)[C@@H]2CN(Cc3ccccc3C)CC[C@@H]21,64.9
8,c1cc(CN2CCOCC3(CCN(C4CCOCC4)C3)C2)ccn1 (centres undefined),52.2
9,CCn1c(C)nnc1SCCNc1cc(N2CCOCC2)ncn1,14
10,COC[C@@]12CCO[C@@H]1CCN(C(=O)COc1ccc(C)cc1)C2,-3.52
11,Cc1nc(C)n(CC2CCCN2CC(=O)NCCc2cccs2)n1 (centres undefined),43.6
12,Cc1ccc(Cl)c(NC(=O)NC2(C)CCOC2)c1 (centres undefined),24.8
13,Cc1ccc(N2CC[C@H]3O[C@@H](C(=O)N4CCCO4)CC[C@H]32)nn1,92.1
14,O[C@@]1(CNCC2(Cn3cccn3)CC2)CCCN2CCCC[C@@H]21,1.56
15,CC(OCC1CC1)C(=O)N1CCCN(Cc2nccn2C(C)C)CC1 (centres undefined),46.2
16,Cc1cc(C2CCCN(CCS(=O)(=O)c3ccccc3)C2)n[nH]1 (centres undefined),-9.76
17,CCOCC(=O)Nc1ccc(-n2ccc(C(N)=O)n2)cc1,10.8
18,CCS(=O)(=O)N1CCc2c(cccc2NC(=O)NCCOC)C1,3.95
19,CC(O)CN1CCN(C(=O)c2cccc3[nH]ncc23)CC1 (centres undefined),-31.8
20,CCCNC(=O)NC(=O)CN1CCN(Cc2nccn2CC)CC1,5.308
21,CC(C)C(=O)N(C)Cc1nc(N2CCCC2)ncc1-c1ccncc1,11.235
22,Cn1nnc(NCc2ccc(-c3ccc(Br)cc3)o2)n1,0.868
23,O=C(CSCC1CC1)N1CCCC2(CCC(=O)N(CC3CC3)C2)C1 (centres undefined),32.1

row,SMILES,INHIBITION [%]
1,Cc1cc(C(=O)N2CCCC(C(=O)c3cccs3)C2)c(=O)[nH]c1C (centres undefined),33.3
2,CC(=O)Nc1nc(CN2CCCC2c2cnn(C)c2)cs1 (centres undefined),34.9
3,CSCC(CCO)NC(=O)Nc1cc(F)ccc1C (centres undefined),50.4
4,O=C(c1ccccc1F)N1CC2(CCNCC2)c2cc(Cl)ccc21,-27
5,O=C(c1ccc(Cl)cc1)N1CCn2c(nn(-c3ccncc3)c2=O)C1,49.9
6,CNC(=O)[C@H]1C[C@H]2CN(C(=O)NC(C)C)C[C@@H]1O2,57.5
7,COc1cccc(COCC(=O)N2CCN(S(C)(=O)=O)CC2)c1,28.74
8,O=C(C1CC1)N1CCCC1C1CCN(Cc2ccccc2)CC1 (centres undefined),-12.6
9,Cc1ccc(CCC(C)NC2CCN(C(N)=O)CC2)cc1 (centres undefined),-4.15
10,CCS(=O)(=O)N1Cc2c(Cn3ccnc3)nn(C(C)C)c2C1,65.1
11,COCC1CC2(CCN(c3cccc(C)n3)CC2)CN1c1ncccn1 (centres undefined),46.6
12,CN(CC(=O)N1CCc2[nH]c3ccccc3c2C1)CC1OCCO1,22.9
13,Cn1cc(CN2CCC3(CC2)NC(=O)CC3c2ccncc2)cn1 (centres undefined),14.6
14,Cc1ccc(NC(=O)CN(C)C(=O)c2ccc(-n3cccc3)nc2)nc1,68.9
15,O=C(C1CCCCC1)N1CCC(n2nc(-c3ccco3)ccc2=O)CC1,40
16,CCN(Cc1ccccc1)C(=O)c1cc(C2CCCN2C)ccn1 (centres undefined),-31
17,CCCc1nc(C(C)(C)NC(=O)C2CC(=O)N(C3CC3)C2)no1 (centres undefined),40
18,CCOc1ccc(CN(C)C2CCN(c3cc(C)nn3C)C2=O)cc1 (centres undefined),24.7
19,CC(c1cccc(S(N)(=O)=O)c1)N(C)CCc1ccccc1 (centres undefined),33.6
20,CCCC(=O)n1ccn(S(=O)(=O)c2ccc(C)cc2)c1=O,5.18
21,O=C1[C@@H]2CC[C@@H](CN(S(=O)(=O)c3ccccc3)C2)N1Cc1cscn1,25.1
22,CC(=O)NCCC1CCN(c2nc(C(C)(C)C)nc3c2cnn3C)CC1,64.9
23,Cc1ccc(C(=O)NCCNCC2CNc3ccnn3C2)cc1F (centres undefined),59.3

row,SMILES,INHIBITION [%]
1,CN1CCOCC2(CCCN(C(=O)c3cn(C)cn3)C2)C1 (centres undefined),-57.7
2,CC(=O)N1CCN(c2ncnc3cc4c(cc23)OCCO4)CC1,36.6
3,CC(C)(C(=O)N1CCC(C(N)=O)C1)c1ccccc1F (centres undefined),52.9
4,Cc1nc(C(=O)N(CC2CCCO2)c2ccncc2)cs1 (centres undefined),45.5
5,O=C(NCC(=O)N1CCCCC1)c1sccc1C1CC1,17.2
6,CSc1ccc(CNC(=O)NCC(O)c2cccc(F)c2)cc1 (centres undefined),19.6
7,CCc1cnc(CCNC(=O)N2CCCC(c3ncc[nH]3)C2)s1 (centres undefined),52.6
8,Cc1ccc(CC(=O)N2CC[C@@H]3CN(CCN(C)C)CCO[C@@H]3C2)cc1,47.8
9,CN(Cc1ncc(-c2ccccc2)o1)CC1CCCN1c1cccnn1 (centres undefined),37
10,CCC(CO)Nc1nc(C(F)F)nc2ccccc12 (centres undefined),8.41
11,CCn1nc(C)c(C(C)NC(=O)c2cnc(N(C)C)nc2C)c1C (centres undefined),10.3
12,CCn1nc(C)c2nc(C(C)C)nc(NCCCO)c21,-9.48
13,Cc1cccn2cc(CN3CCCC(c4noc(C5CC5)n4)C3)nc12 (centres undefined),-48.6
14,CC(C)(C)CN1CCCC2(CCN(C(=O)c3cn[nH]c3)C2)C1 (centres undefined),68
15,Cc1ccc(CN2CCN(C3CCC3)CC2CCO)o1 (centres undefined),46.6
16,CN1[C@@H](c2ccccc2)[C@@H](C(=O)NCC2CCOCC2)C[C@@]1(C)C(=O)O,41.5
17,COc1ncccc1CNC(=O)N1CCC(CNC(C)=O)CC1,0.266
18,Cc1cc(C)nc(NC2CCc3nc(C)nn3C2)n1 (centres undefined),-12.1
19,CC(C#N)CN(C)Cc1nc2c(cnn2C)c(=O)[nH]1 (centres undefined),5.72
20,COCc1ccccc1CNC(=O)CN1CCCC1c1noc(C)n1 (centres undefined),-1.05
21,CC(C)n1nc(CN2CCCC2=O)c2c1CN(C(=O)c1ccno1)C2,27.5
22,Cc1ccccc1CN(C)C(C(N)=O)c1ccccc1 (centres undefined),43.1
23,O=C(NCc1cncc2c1CCN(Cc1ccc(F)cc1)C2)C1CC1,-14.4
